± gives the standard deviation of the averaged measurements.
Tested on: E. coli BW25113 marRABp lux reporter
Experiment: promoter activity interaction Z-score (Lux/OD deviation from empty-vector control); higher = stronger promoter induction by the compound
Procedure: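 E. coli BW25113 (wild type or ΔmarA/ΔsoxS/Δrob) carrying pTU175 luxCDABE promoter reporters was grown in LB in 384-well plates at 37°C with each of 94 compounds at 4 two-fold concentrations, in biological duplicates. Luminescence and OD600 were read every 30 min for 12 h and integrated as AUC over 8 h (0-8 h WT, 1-9 h mutants). Lux AUC was divided by OD AUC; the interaction score is the residual of a Huber robust fit of each promoter against the empty-vector control, then Z-transformed per promoter.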

SMILES | promoter activity interaction Z-score (0.25 µg/ml, genetic background: wild type) | promoter activity interaction Z-score (0.25 µg/ml, genetic background: ΔmarA) | promoter activity interaction Z-score (0.25 µg/ml, genetic background: Δrob) | promoter activity interaction Z-score (0.25 µg/ml, genetic background: ΔsoxS) | promoter activity interaction Z-score (0.5 µg/ml, genetic background: wild type) | promoter activity interaction Z-score (0.5 µg/ml, genetic background: ΔmarA) | promoter activity interaction Z-score (0.5 µg/ml, genetic background: Δrob) | promoter activity interaction Z-score (0.5 µg/ml, genetic background: ΔsoxS) | promoter activity interaction Z-score (1 µg/ml, genetic background: wild type) | promoter activity interaction Z-score (1 µg/ml, genetic background: ΔmarA) | promoter activity interaction Z-score (1 µg/ml, genetic background: Δrob) | promoter activity interaction Z-score (1 µg/ml, genetic background: ΔsoxS) | promoter activity interaction Z-score (2 µg/ml, genetic background: wild type) | promoter activity interaction Z-score (2 µg/ml, genetic background: ΔmarA) | promoter activity interaction Z-score (2 µg/ml, genetic background: Δrob) | promoter activity interaction Z-score (2 µg/ml, genetic background: ΔsoxS) | promoter activity interaction Z-score (24.5 µg/ml, genetic background: wild type) | promoter activity interaction Z-score (24.5 µg/ml, genetic background: ΔmarA) | promoter activity interaction Z-score (24.5 µg/ml, genetic background: Δrob) | promoter activity interaction Z-score (24.5 µg/ml, genetic background: ΔsoxS) | promoter activity interaction Z-score (49.1 µg/ml, genetic background: wild type) | promoter activity interaction Z-score (49.1 µg/ml, genetic background: ΔmarA) | promoter activity interaction Z-score (49.1 µg/ml, genetic background: Δrob) | promoter activity interaction Z-score (49.1 µg/ml, genetic background: ΔsoxS) | promoter activity interaction Z-score (98.1 µg/ml, genetic background: wild type) | promoter activity interaction Z-score (98.1 µg/ml, genetic background: ΔmarA) | promoter activity interaction Z-score (98.1 µg/ml, genetic background: Δrob) | promoter activity interaction Z-score (98.1 µg/ml, genetic background: ΔsoxS) | promoter activity interaction Z-score (196.3 µg/ml, genetic background: wild type) | promoter activity interaction Z-score (196.3 µg/ml, genetic background: ΔmarA) | promoter activity interaction Z-score (196.3 µg/ml, genetic background: Δrob) | promoter activity interaction Z-score (196.3 µg/ml, genetic background: ΔsoxS)
C/C(=C\C(=O)OCCCCCCCCC(=O)O)C[C@@H]1OC[C@H](C[C@@H]2O[C@H]2[C@@H](C)[C@H](C)O)[C@@H](O)[C@H]1O [Pseudomonic acid] | 0.11 ± 0.42 | -0.235 ± 0.012 | -0.0762 ± 0.015 | 0.0844 ± 0.02 | -0.132 ± 0.23 | 0.0957 ± 0.22 | -0.00927 ± 0.019 | -0.0242 ± 0.093 | -0.169 ± 0.093 | -0.155 ± 0.7 | -0.106 ± 0.21 | -0.0673 ± 0.12 | 0.422 ± 0.28 | 0.511 ± 0.47 | 0.235 ± 0.31 | 0.341 ± 0.086 | – | – | – | – | – | – | – | – | – | – | – | – | – | – | – | –
C[C@H](CCC(=O)O)[C@H]1CC[C@H]2[C@@H]3CC[C@@H]4C[C@H](O)CC[C@]4(C)[C@H]3C[C@H](O)[C@]12C [Deoxycholic acid] | – | – | – | – | – | – | – | – | – | – | – | – | – | – | – | – | -0.31 ± 0.18 | -0.0533 ± 0.055 | -0.148 ± 0.14 | -0.343 ± 0.17 | -0.0619 ± 0.22 | -0.261 ± 0.22 | -0.128 ± 0.13 | -0.203 ± 0.24 | -0.0956 ± 0.065 | -0.111 ± 0.12 | -0.283 ± 0.077 | -0.336 ± 0.16 | -0.225 ± 0.38 | -0.118 ± 0.15 | -0.197 ± 0.065 | -0.366 ± 0.062

Reference: the supplement of paper PMC12282887
